# LGR2 antag: inhibitors of bursicon-induced Drosophila LGR2 receptor cAMP signaling; inhibition, % at 9.99 µM; hit rate 0.35% among 380,000; HEK293 LGR2, CRE-luciferase, bursicon-stimulated, 4 h; AID 720647;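 active = drop in luminescence signal, shown as inhibition above about 50% in the replicate tests, limit read from the data, passing the limit was not always enough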;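 note: agonist challenge used bursicon conditioned medium at about half maximal strength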
# HSP90 inh: inhibitors of HSP90 luciferase refolding in rabbit reticulocyte lysate. hit rate 0.91% among 290,000. inhibition, % at 5.6 µM. luciferase refolding luminescence, 3 h. AID 1789;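 active = inhibition above the screen-wide mean plus 3 SD, computed separately per campaign, cut at about 16% in these data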;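 note: 0% = DMSO wells and 100% = 60 µM geldanamycin wells; inhibitors lower the luminescence because luciferase stays unfolded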
# TWEAK-Fn14 inh: TWEAK-Fn14 signaling inhibition. hit rate 2% among 360,000. inhibition, % at 10 µM. AID 1159606. TWEAK-stimulated Fn14 reporter cells, luciferase luminescence, 8 h; in the data active = inhibition above about 50%
# TROY NFkB inh: blocks TROY-dependent signaling in reporter cells; Q293 LMP1-TROYcd NF-kB luciferase reporter, 4 h; inhibition, % at 10 µM; hit rate 0.98% among 360,000; AID 1347056;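 active = compounds whose plate-normalised and pattern-corrected inhibition of the luciferase reporter signal at the single screening dose is 50% or more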
# An asterisk follows results filed as active; u = inconclusive; x = no result given. Sampled rows, rich in hits. Any-hit rate of the full collection: about 2.2%.
SMILES,LGR2 antag,HSP90 inh,TWEAK-Fn14 inh,TROY NFkB inh
COc1ccc(-n2nc3cc(C)c(NC(C)=O)cc3n2)cc1,48,7,75*,57*
O=C1NC(=Nc2ccccc2Cl)S/C1=C\c1cccc([N+](=O)[O-])c1,3,-3,10,70*
O=c1c(Cl)c(Cl)cnn1Cc1ccc(F)cc1,u,5,81*,2
NS(=O)(=O)c1cccc(NC(=O)CNC(=O)CC23CC4CC(CC(C4)C2)C3)c1,6,-1,-1,52*
CC1=C(C(=O)N(C(C)C)C(C)C)CC(CC(=O)NC2CC2)C(=O)N1CCCN1CCCC1=O (stereo not given),7,x,11,75*
Cc1ccc(/C=C/C(=O)c2c(C)cc(C)[nH]c2=O)cc1,70*,4,86*,37
CS(=O)(=O)c1ccc(C(=O)OCC(=O)NCc2cccs2)cc1[N+](=O)[O-],13,x,92*,24
O=C1CNC(=S)N1c1nc(-c2ccccc2)cs1,-70,-3,-9,-36
Cc1ccnc(NC(=O)/C=C/c2cccs2)c1,13,2,53*,-9
OC1CCN(Cc2ccc3ccccc3c2)CC1,2,-3,97*,-10
CCC(=O)NC1=C(Nc2ccc(N)cc2)C(=O)c2ccccc2C1=O,-4,0,52*,33
COc1ccc2[nH]c3c4c(ccc3c2c1)C(=O)C=CC4=O,12,6,72*,43
COc1cccc(NC(=O)CNC(=O)[C@@H]2Cc3ccccc3CN2C(=O)OC(C)(C)C)c1,0,-1,-6,5
O=C1NC[C@@H](c2ccccc2)OC(=O)[C@H](Cc2ccc(F)cc2)C/C=C\C[C@H]1CC(=O)N(CCO)Cc1ccccc1,-4,x,15,13
CCCC(=O)N1CC2(CN(S(C)(=O)=O)C2)c2c([nH]c3cc(OC)ccc23)[C@@H]1CO,-9,x,x,x
Cn1nnnc1Sc1ncnc2scc(-c3cccc4ccccc34)c12,3,x,60*,29
Cc1cc(C)n(CC(=O)N/N=C/c2cccs2)n1,-40,-2,105*,-15
CCOc1ccc(NC(=O)CSc2nnc(-c3ccccc3)n2N)cc1,14,-3,7,-4
Cc1cccc(S(=O)(=O)N2CC[C@@H]3[C@H](CO)N(C)c4ccc(-c5ccc(C#N)cc5)cc4[C@@H]32)c1,11,x,x,x
C[C@H](CO)N1C[C@H](C)[C@@H](CN(C)C(=O)Cc2ccccc2)OCCCC[C@H](C)Oc2ccc(NS(=O)(=O)c3ccc(F)cc3)cc2C1=O,-11,x,x,x
CN(C)C(=O)C[C@@H]1C[C@H]2c3cc(NC(=O)CC4CC4)ccc3O[C@H]2[C@@H](CO)O1,-32,x,x,x
CCCc1nnc(NC(=O)C(=O)NCCN(C)C)s1,-6,0,9,-4
Cc1ccc2nc(Nc3nc(CSc4nnnn4-c4ccccc4)cc(=O)[nH]3)nc(C)c2c1,x,1,46,6
CCCc1nnc(NC(=O)CNc2ccc(F)cc2)s1,x,0,81*,x
CCS(=O)(=O)Nc1ccc(C2=NN(C(=S)Nc3ccccc3)C(c3ccco3)C2)cc1 (stereo not given),-18,2,0,-3
SMILES,LGR2 antag,HSP90 inh,TWEAK-Fn14 inh,TROY NFkB inh
COC(=O)N1C(=O)[C@@](c2ccccc2)(C(C)C)N1C(=O)OC,x,0,61*,19
O=C(COC(=O)CCC(=O)c1ccc(F)cc1)Nc1cccc(S(=O)(=O)N2CCOCC2)c1,-26,-2,-16,6
Cc1cc(OCC(=O)Nc2ccc(N3CCN(C(=O)c4ccco4)CC3)cc2)cc(C)c1Cl,4,-1,52*,52*
Cc1noc2ncnc(Sc3ccccc3Cl)c12,28,5,17,54*
O=C(CSc1nnc(-c2ccc3c(c2)OCCO3)o1)N1CCCC1,x,11,70*,28
Oc1ccc(Br)cc1-c1nc2cnccn2c1NC1CCCC1,x,2,62*,14
COc1cccc(S(=O)(=O)N(C)C[C@@H]2Oc3ncc(C#CCN(C)C)cc3C(=O)N([C@@H](C)CO)C[C@@H]2C)c1,18,x,x,x
Cc1cccc(C(=O)Nc2ccc3c(c2)ncn3C)c1,-84,1,17,-25
NC(=O)CC(NC(=O)c1ccc(Br)cc1)c1ccc(N2CCC(Cc3ccccc3)CC2)c([N+](=O)[O-])c1 (stereo not given),24,1,18,-3
COc1cccc(/C=N/NC(N)=S)c1OCc1ccccc1Cl,-6,-6,2,-9
C[C@H](CO)N1C[C@H](C)[C@@H](CN(C)Cc2ccc(C(F)(F)F)cc2)Oc2ccc(NC(=O)CCCCCC(=O)Nc3ccccc3N)cc2C1=O,5,x,x,x
CC(=O)Oc1ccc2ccccc2c1C(NC(=O)Cc1ccccc1)c1ccc(Cl)cc1 (stereo not given),x,2,55*,36
Cc1cccc(N/C=C/C(=O)c2ccc(Cl)cc2)c1,-69,-1,13,-23
COc1ccccc1C(=O)N/N=C/c1ccc2c(c1)OCO2,-36,0,-9,-26
OC(CN1CCOCC1)Cn1c2ccccc2c2ccccc21 (stereo not given),5,-1,-10,4
O=C(N[C@@H]1CC[C@H](CCNS(=O)(=O)c2ccccc2Cl)O[C@H]1CO)c1ccc(F)cc1,16,x,x,x
COc1ccc(NC(=O)N(C)C[C@@H]2Oc3c(NS(=O)(=O)c4ccc(F)cc4)cccc3C(=O)N([C@@H](C)CO)C[C@@H]2C)cc1,0,x,x,x
COc1cccc(-c2ccc3ncnc(NCc4cccc(C)c4)c3c2)c1,14,x,63*,50*
O=C(COc1ccccc1)OCC(=O)N1CCCc2ccccc21,10,x,0,60*
COc1ccc2c3c([nH]c2c1)[C@H](CO)N(S(C)(=O)=O)CC31CCN(C(=O)Cc2cccnc2)CC1,-10,x,x,x
CC(C)NC(=O)NC(=O)COC(=O)CCCSc1nc2ccccc2s1,12,6,-3,8
COc1ccc(NS(=O)(=O)c2ccc(N3CCOCC3)c(NC(=O)C(C)C)c2)cc1,-7,6,12,3
NNc1nc2cc3c(cc2s1)OCCO3,5,5,53*,30
c1ccc(CNc2nc3ccccc3n3cnnc23)cc1,-15,16*,-10,-17
COc1ccc(C(NC(=O)c2c(F)c(F)c(F)c(F)c2F)c2ccccc2)cc1 (stereo not given),67*,-4,5,69*
SMILES,LGR2 antag,HSP90 inh,TWEAK-Fn14 inh,TROY NFkB inh
CC1(C)C[C@H]2C3=CCC4[C@@]5(C)CC[C@H](O[C@@H]6O[C@H](C(=O)O)[C@@H](O)[C@H](O)[C@H]6O)[C@@](C)(CO)C5CC[C@@]4(C)[C@]3(C)C[C@H](O)[C@@]2(CO)[C@@H](O)[C@@H]1O (stereo not given in full),-5,x,5,57*
N#CC1=C(N)Oc2c(ccc3ccccc23)C1c1cccs1 (stereo not given),x,3,x,x
O=C([C@H]1[C@H](CO)[C@H]2Cn3c(ccc(-c4ccncc4)c3=O)[C@H]2N1CCC(F)(F)F)N1CCOCC1,-1,x,x,x
O=C(C[C@H]1C=C[C@H](NC(=O)Nc2cc(F)ccc2F)[C@H](CO)O1)NCc1ccccn1,-3,x,x,x
C[C@@H]1CN([C@H](C)CO)C(=O)c2cc(-c3ccc(F)cc3)cnc2O[C@H]1CN(C)C(=O)c1ccccc1F,13,x,x,x
CC(=O)N(C)C[C@@H]1Oc2cc(-c3ccc(C)cc3)ccc2S(=O)(=O)N([C@@H](C)CO)C[C@H]1C,-15,x,x,x

# Bioassay records as filed in PubChem.
